These results are taken from PubChem BioAssay AID1861 (The Scripps Research Institute Molecular Screening Center, 2009).

Each structure is given as a SMILES string. Screen size: about 290,000 compounds; about 3,100 (1.1%) were called active. The full list was thinned out, with actives kept by preference. Unmarked numbers belong to inactive results. Cut-off read from the data, not from the text of the source: active = inhibition above about 16% (passing the limit was not always enough); inactive = the rest.

For this assay, the target named is Neuropeptides B/W receptor type 1 (Homo sapiens) (UniProt P48145). The assay is described as follows: blockers of human neuropeptide B/W receptor 1 – cell-based, fluorescence, single concentration, primary screen (AID 1861).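 Note: cells stimulated with the agonist NPW; 0% = agonist with vehicle and 100% = vehicle without agonist.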 Particulars: GPR7-expressing cells, fluorescence antagonist assay; at 4.4 µM; stronger effect = higher value.
Chain of Neuropeptides B/W receptor type 1 (Homo sapiens) (P48145 whole entry, looked up): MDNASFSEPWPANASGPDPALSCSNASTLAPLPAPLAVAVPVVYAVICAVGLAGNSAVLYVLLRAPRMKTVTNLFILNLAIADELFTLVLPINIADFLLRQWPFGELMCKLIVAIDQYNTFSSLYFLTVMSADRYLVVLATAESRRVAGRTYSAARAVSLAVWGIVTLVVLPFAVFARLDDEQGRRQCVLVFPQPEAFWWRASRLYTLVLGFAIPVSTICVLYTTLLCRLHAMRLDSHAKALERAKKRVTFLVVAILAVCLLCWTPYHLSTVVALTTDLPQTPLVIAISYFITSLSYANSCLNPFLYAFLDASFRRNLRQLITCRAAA
`COc1ccc(N(CC(=O)NCCSCc2cccc(Cl)c2)S(C)(=O)=O)cc1`: the inhibition was -4.13%.

In the case of `CCOC(=O)C1=C(C)NC(C)=C(C(=O)OCC)C1c1ccccn1`, the inhibition was 18.9% (active). On to `O=c1cc(CSc2ccccn2)nc(N2CCN(c3ccccc3)CC2)[nH]1`, for which the inhibition was -6.4%. For the molecule `Cc1ccc(NC(=S)N(CCCN2CCC(C)CC2)Cc2ccco2)cc1`, the inhibition was 26.8% (active).

For the molecule `Cc1ccc(O)c(NC(=S)NC(=O)COc2ccc(Br)cc2)c1`, the inhibition was 89.1% (active).

On to `CCN(CC)CCOCCOc1ccc(Cl)c2ccccc12`, for which the inhibition is 27.1% (active). In the case of `COc1cccc(N(CC(=O)Nc2cccc(N(C)S(C)(=O)=O)c2)S(C)(=O)=O)c1`, the inhibition is -7.36%. With `COC(=O)c1ccc(C(=O)NC2CC(C)(C)Cc3c2cnn3-c2ccc(F)cc2)nc1` (configuration not stated), the inhibition was 18.2%.

In the case of `COc1cc(OC)c(S(=O)(=O)Nc2ccccc2C(=O)O)cc1S(=O)(=O)Nc1ccccc1C(=O)O`, the inhibition is -13.8%.

With `Cc1ccc(CS(=O)(=O)c2ncc(Cl)c(C(=O)Nc3nnc(C)s3)n2)cc1`, the inhibition was -20.2%. The value for `Cc1ccc(S(=O)(=O)N2CCN(c3ccccc3)CC2)cc1C` was 0.58%; that for `Cc1cccc(N2CCN(C(=O)c3cc4c(=O)[nH]c5ccccc5c4n3C)CC2)c1C` was -11.3%.

`Fc1ccc2[nH]c3c(N4CCSCC4)ncnc3c2c1`: the inhibition is -5.82%. The value for `COc1ccc(-n2c(C)cc(C(=O)COC(=O)c3cc(OC)c(OC)cc3NC(=O)c3cccs3)c2C)cc1` was 27.1% (active). Take `CCOc1ccc2nc(N(CCCN(C)C)C(=O)c3ccc(C(=O)c4ccccc4)cc3)sc2c1`: the inhibition is 6.16%. With `CN1CCNC(=O)C1CC(=O)NCCC1=CCCCC1` (configuration not stated) the figure was 18.4% (active); with `O=C(CSCc1ccc([N+](=O)[O-])cc1)NCCSCc1ccccc1`, 44.7% (active). As to `CS(=O)(=O)Nc1ccc(C2=NN(S(C)(=O)=O)C(c3cccs3)C2)cc1` (configuration not stated), the inhibition was -8.38%. The value for `Cc1cc(-c2ccccc2)n2nc(C)c(-c3ccccc3)c2n1` was -10.5%; that for `O=C(Nc1ccc(-c2ccc3nncn3n2)cc1)C1CCCCC1` was -11.2%. Consider `COCCN(Cc1cc2cc3c(cc2nc1Cl)OCO3)C(=O)c1cccc(C)c1`, for which the inhibition is 21.6% (active). For the molecule `COc1ccc(N2C(=O)c3ccccc3NC2c2ccc(OC)c(CN3CCOCC3)c2)cc1` (configuration not stated), the inhibition was -11.4%. The value for `Oc1ccccc1CNc1ncc(Br)cc1Br` was -17.9%. Consider `CSc1nc2ccc(S(=O)(=O)N3CCc4ccccc43)cc2s1`, for which the inhibition was -0.77%. With `COc1cc(NC(=O)CN2C(=O)NC(C)(c3ccc(OC(F)F)cc3)C2=O)cc(OC)c1OC` (configuration not stated), the inhibition was 25.8% (active). The value for `CC1(c2ccc(Cl)cc2)NC(=O)N(CC(=O)c2ccc3c(c2)OCO3)C1=O` (configuration not stated) was -6.7%; that for `CCC(C)c1ccccc1NC(=O)CN(C)CC(=O)Nc1ccccc1SC` (configuration not stated) was 31.4% (active); that for `Cn1cc(CNC(=O)c2ccc(OC3CCN(Cc4ccccn4)CC3)cc2)cn1` was -5.98%.

Turning to `COc1cccc(C(C(=O)NC2CCCC2)N(C(=O)c2ccco2)c2cccc(C(C)=O)c2)c1OC` (configuration not stated), the inhibition was 2.78%. Take `O=C(c1cc(COc2ccc(F)c(F)c2)on1)N1CCOCC1`: the inhibition is 1.79%. As for `CCN(CCn1cccn1)Cc1nc(-c2ccc(C(=O)OC)cc2)no1`, the inhibition was 9.06%. With `CCN(CC)Cc1c(C(=O)N/N=C/c2cccc(OCc3ccc(F)cc3)c2)nnn1-c1nonc1N` the figure was 6.35%.

In the case of `CCOCCCn1c(SCC(=O)Nc2cc(OC)ccc2OC)nc2ccccc2c1=O`, the inhibition is -10.2%. On to `COCCNC(=O)c1ccc2c(c1)ncn2-c1ccc(C)c(Cl)c1`, for which the inhibition was 0.48%. With `CC(=O)Nc1ccc(CN2CCC(Oc3ccc(C(=O)N4CCCC4)cc3)CC2)cc1` the figure was -2.18%; with `COC(=O)CN1C(=O)[C@H]2[C@@H](/C=C/c3ccccc3)N3C(=O)CN(CC4CC4)C(=O)[C@@]3(Cc3ccccc3)[C@H]2C1=O`, -2.59%.

In the case of `CN(C(=O)CCN1C(=O)/C(=C/c2ccccc2F)SC1=S)C1CCS(=O)(=O)C1` (configuration not stated), the inhibition was -4.44%. As for `CCOC(=O)C1CSC(CC(=O)Nc2ccc(OCC)cc2)C(=O)N1` (configuration not stated), the inhibition is 31.6% (active).

Consider `CCC(=O)Nc1ccc(S(=O)(=O)Nc2c(NC)c3ccccc3oc2=O)cc1`, for which the inhibition was -6.83%. Turning to `CCC1CCCCN1C(=S)Nc1ccc(S(=O)(=O)Nc2ncccn2)cc1` (configuration not stated), the inhibition is -0.2%. For `O=C(NCc1nnc(SCC(=O)N2CCCCCC2)o1)c1ccc(F)cc1`, the inhibition is -18.2%.

Consider `CCCCCCCCn1c2c(c(=N)c3c1CCC3)CCCC2`, for which the inhibition was 57.5% (active). As for `COC(=O)c1c(NC(=O)c2ccc(S(=O)(=O)N3CCOCC3)cc2)sc2c1CCN(C(C)C)C2`, the inhibition was -0.58%. Turning to `O=C(NC(=S)NC1CCCCC1)c1ccc(Cl)cc1`, the inhibition was -18.6%.

Regarding `O=C(c1ccc(Cl)cc1)c1cnc(Nc2ccccc2)s1`, the inhibition was 7.11%. As for `O=C(O)CN1CCN(C(c2ccccc2)c2ccccc2)CC1`, the inhibition was -8.01%. With `COc1ccc(N(CC(=O)NCc2ccc(F)cc2)C(=O)CCC(=O)Nc2nccs2)cc1`, the inhibition is 1.89%. Regarding `Cc1ccc(SCc2cc(=O)[nH]c(N3CCCCC3)n2)cc1`, the inhibition is 25.9% (active). For the molecule `COc1ccc2oc(=N)c(C(=O)Nc3ccc(Br)cc3)cc2c1`, the inhibition was -2.95%. For the molecule `COc1ccc(S(=O)(=O)Nc2ccc(S(=O)(=O)N3CCCCC3)cc2)cc1OC`, the inhibition was -7.42%. `O=C(NC1CCCCC1)C1c2ccccc2C(=O)N1Cc1ccco1` (configuration not stated): the inhibition is -11.8%.

Turning to `CN(c1ccc(C(=O)NCCC2=CCCCC2)cc1)S(C)(=O)=O`, the inhibition is 10.7%.

`O=C(/C=C/Sc1ncn[nH]1)c1ccc(Cl)cc1`: the inhibition was 4.91%. `O=C(COc1ccc(Cl)cc1Cl)NCCCNC(=O)c1cnccn1`: the inhibition was -1.6%.

Regarding `Cc1cccc(NS(=O)(=O)c2ccc([N+](=O)[O-])cc2)n1`, the inhibition is 17.4%. For the molecule `C/C(=N\NC(=O)c1cc2c(s1)CCC(C)C2)c1cccnc1` (configuration not stated), the inhibition is -6.07%. For `COCCn1nnnc1C(c1cc2ccc(OC)cc2[nH]c1=O)N1CCc2ccccc2C1` (configuration not stated), the inhibition is 17.6%. For `COc1ccccc1C(c1nnnn1C(C)(C)C)N1CCN(Cc2ccccc2)CC1` (configuration not stated), the inhibition was 10.7%. With `O=C(OCC1O[C@@H](OC(=O)c2cc(O)c(O)c(O)c2)[C@@H](OC(=O)c2cc(O)c(O)c(O)c2)[C@@H](OC(=O)c2cc(O)c(O)c(O)c2)[C@@H]1OC(=O)c1cc(O)c(O)c(O)c1)c1cc(O)c(O)c(O)c1` (some centres not stated) the figure was -5.26%; with `CN1C/C(=C/c2cccs2)C(=O)/C(=C\c2cccs2)C1`, -7.39%. Turning to `COc1cc(CNC2CCCCC2)c(Br)cc1OC1CCCC1`, the inhibition was -7.35%. In the case of `N#CCOc1ccc(C2=NO[C@@H]3[C@@H]4C[C@@H]([C@H]5C(=O)N(c6ccc7c(c6)OCO7)C(=O)[C@@H]45)[C@H]23)cc1`, the inhibition was 4.89%.
